# This is a sample that favours compounds with a hit; in the whole collection about 2.2% have one here.
# PHOSPHO1 block: blocks human PHOSPHO1 phosphatase activity | recombinant PHOSPHO1, absorbance phosphatase assay | inhibition, % at 13.3 µM | Q8TCT1 | 290,000 tested, 1.1% active; in the data active = inhibition above about 60%
# Target sequence (Q8TCT1 whole entry, looked up): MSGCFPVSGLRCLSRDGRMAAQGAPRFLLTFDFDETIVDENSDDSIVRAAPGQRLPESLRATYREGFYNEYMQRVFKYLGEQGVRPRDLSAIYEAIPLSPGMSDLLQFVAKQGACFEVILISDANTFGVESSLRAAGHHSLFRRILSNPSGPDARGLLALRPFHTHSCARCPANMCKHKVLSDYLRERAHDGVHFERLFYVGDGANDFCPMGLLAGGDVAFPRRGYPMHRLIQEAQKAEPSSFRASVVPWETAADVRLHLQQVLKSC
# Mot1-301 SUMO: inhibitors of SUMOylation pathway: yeast Mot1-301 growth rescue | S. cerevisiae Mot1-301 growth rescue, ATP luminescence, 38.5C; percent above DMSO median, 100 means doubled | growth rescue, % at 18.8 µM | 320,000 tested, 1% active;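 active = every valid replicate shows activation above 250% relative to neutral control wells; inactive = the rest, any valid replicate at or below 250%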;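 note: OY570 slx delta 5 strain wells were the positive control but not used for scaling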
# JMJD2C inh: inhibitors of human GASC-1 (JMJD2C) demethylase. Q9H3R0. GST-JMJD2C(1-420) H3K9me3 demethylation, DELFIA europium. inhibition, % at 2.35 µM. 330,000 tested, 0.069% active. AID 2099;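 active = more than half of a compound's replicate wells show inhibition beyond 50%, single wells judged on their own value; inconclusive = some, but no more than half, of replicates pass 50% inhibition; inactive = no replicate passes 50% inhibition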;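 note: signal counts dimethyl H3K9 product captured on neutravidin plate; 0% = median of DMSO wells and 100% = 0.3 times that DMSO median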
# p-CIP stab down: p/CIP protein destabilization; Q05BA5; F442A p/CIP-EGFP cells, EGFP fluorescence, 16 h; decrease of EGFP signal, % at 10 µM; 290,000 tested, 0.01% active; AID 1984;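 active = EGFP signal decrease of at least 30% at 10 µM or well 3 SD below plate mean, unless failing retest; inactive = the rest, including hits failing retest or dose response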
# PvdQ inh: blocks Pseudomonas aeruginosa PvdQ acylase activity | purified PvdQ acylase, fluorescence plate reader | inhibition, % at 10 µM | 340,000 tested, 0.063% active; in the data active = inhibition above about 30%, passing the limit was not always enough; inconclusive = no clear call, values can overlap the other calls;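 note: 0% = vehicle neutral wells and 100% = reference inhibitor wells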
# HDAC3 inhib: inhibitors of human histone deacetylase 3 | recombinant HDAC3, fluorogenic peptide/trypsin coupled, fluorescence | 320,000 tested, 0.15% active | inhibition, % at 8.3 µM | O15379; in the data active = inhibition above about 26%, passing the limit was not always enough; inconclusive = no clear call, values can overlap the other calls
# The depositor's hits bear a star; ? = inconclusive; / = no result given.
SMILES,PHOSPHO1 block,Mot1-301 SUMO,JMJD2C inh,p-CIP stab down,PvdQ inh,HDAC3 inhib
S=c1[nH]nc(COc2ccccc2)n1Cc1ccccc1,8.4,9.9,23.2,-14.0,-14.0,-0.2
CCOC(=O)C1CCN(C(=O)c2ccc3c(c2)NC(=O)/C(=C\c2ccc(C)cc2)S3)CC1,70.0*,-1.8,6.3,-6.5,1.9,-4.5
CC(=O)c1ccc(-n2c(-c3cc(-c4ccco4)[nH]n3)n[nH]c2=S)cc1,96.9*,0.0,1.8,-8.2,-4.0,7.6
CN(C)C=NC1=NN(c2cccc(C(F)(F)F)c2)CC1,97.0*,179.9,-4.1,1.7,-5.8,0.2
CCCc1[nH]nc2c1C(c1ccc(OC(=O)N3CCOCC3)cc1)C(C#N)=C(N)O2 (stereo not drawn),63.3*,3.2,2.1,-9.4,10.2,-7.4
Cc1cc(C)n(C(=O)c2cccc([N+](=O)[O-])c2C)n1,13.9,25.1,2.3,3.2,-3.9,-9.0
CCOc1ccc2[nH]c(=O)c(CN(Cc3ccccc3)C(=O)N3CCCC3)cc2c1,73.7*,12.1,-4.8,-2.5,-9.7,-1.2
CCCCCCCSc1nnc(-c2ccccc2N)c(=O)[nH]1,-14.1,-9.2,-7.5,-1.4,-10.2,-3.3
CN(c1ccc(OCC(=O)N2CCCCC2)cc1)S(=O)(=O)c1cccs1,8.6,/,64.5*,-14.9,-21.3,-4.3
O=C(COC(=O)c1cncc(Br)c1)NCc1ccco1,3.9,413.6*,-8.8,-3.1,-7.3,7.5
CC(C)=C(NC(=O)c1ccccc1)C(=O)NCCc1nc2ccccc2[nH]1,64.0*,-22.1,-9.2,-3.9,-12.5,7.4
Cc1c(C(=O)Nc2c(C)n(C)n(-c3ccccc3)c2=O)oc2c(Cl)cccc12,41.4,-20.4,4.2,-2.0,-5.7,1.1
CCOC(=O)c1cnc2ccc(OCC)cc2c1NCCCN1CCOCC1,13.8,-4.8,-3.2,2.6,-11.0,-0.2
COc1cccc(NC(=S)NNC(=O)c2c([N+](=O)[O-])c(C)nn2C)c1,81.6*,/,-1.2,-1.6,9.1,/
O=C1OC[C@H]2CCCN2C(=O)[C@@H](CC(=O)N(CCO)Cc2ccccc2)C/C=C\CC[C@H]1Cc1ccc(F)cc1,/,28.7,-1.6,/,-6.4,8.4
Cc1cnc(C(=O)OC(C)C(=O)NC2CCCc3ccccc32)cn1 (stereo not drawn),/,-0.5,0.8,/,-1.6,-5.1
O=C(NCc1n[nH]c(=S)n1-c1ccc(F)cc1)c1ccc(S(=O)(=O)N2CCCCC2)cc1,-103.5,-3.6,8.1,7.9,-13.6,2.2
CNC(=S)NNC(=O)c1sccc1OCc1cccc(C(F)(F)F)c1,68.9*,4.2,-5.2,2.2,3.2,-2.1
C[C@H](NC(=O)c1cccc([N+](=O)[O-])c1)C(=O)OCC(=O)c1ccccc1Br,/,4.4,7.6,/,6.4,-9.4
Cc1cc(C)c(S(=O)(=O)c2ccccc2)c(=O)[nH]1,/,243.3,-2.3,-5.8,-22.0,-1.4
O=C(CSc1nnc(NC(=O)C2CC2)s1)NCc1ccc(F)cc1,27.6,-10.0,3.2,1.0,6.3,1.8
COc1cc(NC(=O)c2ccc3c(=O)n(Cc4ccco4)c(=S)[nH]c3c2)cc(OC)c1OC,76.3*,-11.1,5.7,1.9,-6.1,0.2
O=C1CC(Sc2nnc(-c3ccccc3O)o2)C(=O)N1c1ccccc1 (stereo not drawn),95.3*,140.2,7.8,7.9,-13.5,4.8
CC1CC(C)CN(c2cc3c(cc2[N+](=O)[O-])C(=O)N(c2ccccc2)C3=O)C1 (stereo not drawn),2.6,-17.7,-15.6,-5.1,-5.6,-3.5
COc1ccc(CNC(=O)C2(CC(=O)NC(C)(C)C)CCCC2)cc1,27.3,-1.8,-9.7,5.0,-17.1,9.4
SMILES,PHOSPHO1 block,Mot1-301 SUMO,JMJD2C inh,p-CIP stab down,PvdQ inh,HDAC3 inhib
CCCCC(=O)Nc1nc(C)c(-c2csc(Nc3cc(Cl)ccc3OC)n2)s1,98.7*,1.2,1.6,5.9,-11.7,1.1
CCCCNS(=O)(=O)c1ccc2nc(SCC(=O)Nc3ccccc3)[nH]c2c1,-9.2,-6.2,4.9,4.4,5.6,-4.0
COc1cc(OC)cc(C(=O)NCC(=O)OCC(=O)NCc2ccco2)c1,/,1.3,5.5,/,3.2,33.0*
CC(=O)NC(CC(=O)OCc1ccc([N+](=O)[O-])cc1)c1ccccc1 (stereo not drawn),18.7,496.9*,-3.6,-12.3,-1.5,-17.1
Cc1ccccc1N=C1N=C(N)c2ccccc21,0.8,-8.4,59.5*,-6.5,-19.3,/
NC(=O)[C@H]1CC2(CC(c3cccc(NC(=O)CC(c4ccccc4)c4ccccc4)c3)=NO2)CN1C(=O)CC(c1ccccc1)c1ccccc1 (stereo partly drawn),22.1,355.3*,-2.5,-1.7,-7.4,-9.7
O=C(O)CC(c1ccc(F)cc1F)N1Cc2ccccc2C1=O (stereo not drawn),28.3,-8.7,-16.3,13.9,-16.6,-2.5
CC1=NNC(=O)C1CC(=O)N/N=C(\C)c1ccco1 (stereo not drawn),12.7,-0.2,-0.8,-5.2,-5.8,-1.0
CCCC1CCc2c(sc(N)c2C(N)=O)C1 (stereo not drawn),95.4*,-14.9,5.9,-6.3,7.3,1.2
